# According to PubChem BioAssay:
# Active and inactive are the calls of the source.
# Legend:
# [1] = test system: Plasmodium falciparum Sir2 (PF13_0152, Sir2A); test: pfSir2 binders on small-molecule microarrays, primary screen, biochemical, small-molecule microarray, 635 nm fluorescence (AID 1098); conditions: small-molecule microarray binding, fluorescence 635 nm; higher = more signal;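 further: score merges spot fluorescence intensity with its signal-to-noise ratio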
# [2] = small-molecule microarray binders of probe aDKK1, primary screen, biochemical, biotinylated probe, 635/667 nm fluorescence (AID 1099); conditions: higher = more signal;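 further: score merges 667nm spot fluorescence with signal to noise across triplicate slides; reference of the scale not given here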
# [3] = small-molecule microarray binders of probe aCHRDL2, primary screen, biochemical, biotinylated probe, 635/667 nm fluorescence (AID 1100); conditions: higher = more signal
# [4] = splicing luciferase reporter signal modulators, primary screen, spliceosome inhibition project, cell-based, HEK293, splice +/- reporter (AID 1101); conditions: luminescence, 24 h, higher = more signal, called active from +8 up or from −8 down;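 further: HEK293 cells carrying a splicing-competent luciferase reporter gene; test concentration not given here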
# [5] = biological target: Fibroblast growth factor 10 (Homo sapiens) (UniProt O15520); test: FGF10 binders on small-molecule microarrays, primary screen, biochemical, small-molecule microarray, 635 nm fluorescence (AID 1102); conditions: FGF10 binding, fluorescence 635 nm, higher = more signal
# Sequence of Fibroblast growth factor 10 (Homo sapiens) (O15520 whole entry, looked up): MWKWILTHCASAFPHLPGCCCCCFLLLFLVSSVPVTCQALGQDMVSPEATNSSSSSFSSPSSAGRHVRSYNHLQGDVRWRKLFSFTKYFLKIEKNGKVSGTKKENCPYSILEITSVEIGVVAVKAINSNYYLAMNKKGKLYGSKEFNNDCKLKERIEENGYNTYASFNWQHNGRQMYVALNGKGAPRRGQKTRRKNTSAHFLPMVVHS
# [6] = test system: glycogen synthase kinase-3 (GSK3A per assay name; protocol says GSK3B); test: GSK3 binders on small-molecule microarrays, primary screen, biochemical, small-molecule microarray, 635 nm fluorescence, GSK3A (AID 1103); conditions: small-molecule microarray binding, fluorescence 635 nm; higher = more signal; further: the record names both GSK3A and GSK3B
# [7] = biological target: Epidermal growth factor receptor (Homo sapiens) (UniProt P00533); test: EGFR binders on small-molecule microarrays, primary screen, biochemical, small-molecule microarray, 635 nm fluorescence (AID 1104); conditions: EGFR binding, higher = more signal;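 further: score merges 667 nm emission intensity with spot signal to noise over triplicate slides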
# Sequence of Epidermal growth factor receptor (Homo sapiens) (P00533 whole entry, looked up): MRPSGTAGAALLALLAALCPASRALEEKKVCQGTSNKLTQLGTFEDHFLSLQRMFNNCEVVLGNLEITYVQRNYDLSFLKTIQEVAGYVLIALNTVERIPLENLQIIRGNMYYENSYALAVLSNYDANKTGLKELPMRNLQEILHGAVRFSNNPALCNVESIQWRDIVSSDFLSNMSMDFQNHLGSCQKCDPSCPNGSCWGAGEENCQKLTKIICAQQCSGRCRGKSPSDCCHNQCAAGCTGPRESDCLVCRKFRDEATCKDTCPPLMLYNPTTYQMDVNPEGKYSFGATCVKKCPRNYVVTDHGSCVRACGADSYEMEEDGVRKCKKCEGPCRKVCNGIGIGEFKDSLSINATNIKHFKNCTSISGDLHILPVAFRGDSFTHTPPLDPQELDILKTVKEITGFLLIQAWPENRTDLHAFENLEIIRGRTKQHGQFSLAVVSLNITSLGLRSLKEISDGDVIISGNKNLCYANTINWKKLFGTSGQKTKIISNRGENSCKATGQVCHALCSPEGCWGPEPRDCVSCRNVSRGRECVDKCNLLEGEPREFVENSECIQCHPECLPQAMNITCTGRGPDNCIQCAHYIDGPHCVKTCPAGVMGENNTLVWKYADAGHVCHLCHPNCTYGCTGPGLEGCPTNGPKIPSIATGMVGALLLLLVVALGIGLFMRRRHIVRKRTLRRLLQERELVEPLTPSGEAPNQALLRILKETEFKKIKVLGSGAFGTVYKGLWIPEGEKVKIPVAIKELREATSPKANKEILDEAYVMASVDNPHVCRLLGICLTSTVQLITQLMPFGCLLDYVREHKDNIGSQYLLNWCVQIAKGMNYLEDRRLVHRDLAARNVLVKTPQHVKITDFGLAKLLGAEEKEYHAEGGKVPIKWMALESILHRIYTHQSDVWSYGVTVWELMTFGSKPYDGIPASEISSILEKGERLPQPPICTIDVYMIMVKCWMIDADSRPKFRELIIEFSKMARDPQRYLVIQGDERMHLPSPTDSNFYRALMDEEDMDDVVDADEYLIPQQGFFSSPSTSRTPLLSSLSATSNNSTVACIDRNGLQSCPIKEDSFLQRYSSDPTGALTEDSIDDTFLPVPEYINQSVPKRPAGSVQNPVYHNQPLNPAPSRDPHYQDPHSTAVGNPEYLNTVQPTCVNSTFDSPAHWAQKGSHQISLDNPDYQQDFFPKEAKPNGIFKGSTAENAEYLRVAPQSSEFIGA
# [8] = biological target: Follistatin-related protein 3 (Homo sapiens) (UniProt O95633); test: FSTL3 binders on small-molecule microarrays, primary screen, biochemical, small-molecule microarray, 635 nm fluorescence (AID 1105); conditions: FSTL3 binding, higher = more signal;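 further: score merges emission near 667 nm and signal to noise per printed spot across three slides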
# Sequence of Follistatin-related protein 3 (Homo sapiens) (O95633 whole entry, looked up): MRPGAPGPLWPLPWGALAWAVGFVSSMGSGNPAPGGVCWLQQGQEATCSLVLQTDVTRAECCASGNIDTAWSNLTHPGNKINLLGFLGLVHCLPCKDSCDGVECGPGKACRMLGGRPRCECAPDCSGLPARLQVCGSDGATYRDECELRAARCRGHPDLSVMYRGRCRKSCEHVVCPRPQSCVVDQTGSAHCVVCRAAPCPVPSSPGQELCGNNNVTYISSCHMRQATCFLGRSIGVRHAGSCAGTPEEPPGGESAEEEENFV
# [9] = biological target: Dickkopf-related protein 1 (Homo sapiens) (UniProt O94907); test: DKK1 binders on small-molecule microarrays, primary screen, biochemical, small-molecule microarray, 635 nm fluorescence scan (AID 1106); conditions: DKK1 binding, higher = more signal;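 further: score merges emission near 667 nm with signal to noise over three replicate slides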
# Sequence of Dickkopf-related protein 1 (Homo sapiens) (O94907 whole entry, looked up): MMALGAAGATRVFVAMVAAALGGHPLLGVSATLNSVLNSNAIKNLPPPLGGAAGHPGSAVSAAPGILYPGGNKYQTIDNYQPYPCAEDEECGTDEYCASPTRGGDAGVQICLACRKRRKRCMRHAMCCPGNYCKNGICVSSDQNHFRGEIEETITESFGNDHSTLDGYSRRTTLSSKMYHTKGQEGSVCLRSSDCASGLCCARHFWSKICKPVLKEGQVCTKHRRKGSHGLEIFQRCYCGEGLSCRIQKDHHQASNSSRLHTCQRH
# [10] = test system: Inhibin beta A chain (activin A); test: INHBA (activin A) binders on microarrays, primary screen, biochemical, small-molecule microarray, 635 nm fluorescence scan (AID 1107); conditions: small-molecule microarray binding, higher = more signal;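 further: mouse activin A protein probed at 4.33 µg/mL on printed slides; score merges bound-protein fluorescence near 667 nm with spot signal-to-noise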
SMILES,composite z-score [1],composite z-score [2],composite z-score [3],z-score [4],composite z-score [5],composite z-score [6],composite z-score [7],composite z-score [8],composite z-score [9],composite z-score [10]
C=CCOC(=O)[C@@H]1[C@H]2C(=O)O[C@H](c3ccccc3)[C@H](c3ccccc3)N2[C@H](c2ccc(OCCOC(=O)[C@H]3C[C@H]4C(=O)N[C@@H](CCCCNC(C)=O)C(=O)N4[C@H]3c3cccc(OCCO)c3)cc2)[C@@]12C(=O)Nc1ccc(I)cc12,1.52,0.453,0.182,0.357 (inactive),0.909,1.32,0.771,1.23,1.45,0.124
COCCOC(=O)N1C(=O)[C@@]2(c3ccccc31)[C@H](C(=O)N1CCN(c3ncccn3)CC1)[C@H]1C(=O)O[C@H](c3ccccc3)[C@H](c3ccccc3)N1[C@@H]2c1ccc(OCCO)cc1,1.02,0.657,0.422,-0.471 (inactive),1.24,0.402,1,1.03,0.286,0.252
O=C(CS)NCCCCCCNC(=O)[C@@H]1C[C@@H]2C(=O)N3CCC[C@H]3C(=O)N2[C@@H]1c1cccc(OCCO)c1,1.62,0.0302,0.396,-1.77 (inactive),0.964,0.896,0.559,0.704,0.426,0.653
CCCCN1CC=CC23O[C@@H]4C=CCOC(=O)[C@@H]4[C@H]2C(=O)N(CCCO)[C@@H]3C1=O (stereo not given in full),1.24,-0.159,0.48,-1.32 (inactive),-0.816,-1.16,-0.953,-1.18,-1.05,0.396
CC(C)CN1C(=O)[C@@]2(c3ccc([N+](=O)[O-])cc3)CC(=O)N(CC34CC5CC(CC(C5)C3)C4)[C@@H]2c2ccc(CO)cc21,0.984,0.185,0.807,-0.668 (inactive),-1.02,-0.853,-1.72,-1.09,-1.48,0.2
COc1cc(CO)cc(I)c1O[C@H]1C=C(C(=O)NCCO)C[C@@H](N(Cc2ccc(F)cc2)C(=O)C2CCCO2)[C@@H]1O (stereo not given in full),0.0885,-0.139,-0.697,-0.0727 (inactive),0.182,0.1,0.346,0.203,0.208,0.676
C=CC[C@@]12N=C(c3ccc(OCCCO)cc3)O[C@@H]1c1ccccc1N(CCS(=O)(=O)c1ccccc1)C2=O,1.22,-0.183,0.269,-2.49 (inactive),0.397,1.28,0.272,1.19,0.571,1.23
COc1ccc(NN2C(C(O)c3ccco3)C=CC3C(=O)N(C4CCCCC4)C(=O)C32)cc1 (stereo not given),1.39,0.456,0.689,0.157 (inactive),1.35,1.32,0.423,1.49,0.0006,0.725
O=C1c2ccccc2[C@](Cc2ccccc2I)(C(=O)NCc2ccccc2)[C@H](c2ccc(CO)cc2)N1C1CCCCC1,0.851,0.969,0.357,-0.216 (inactive),1.37,1.08,0.228,1.08,0.837,0.958
C=CC[C@H](OC(=O)Nc1ccc(OC)cc1)c1ccc(O)c2ccccc12,1.24,0.121,0.0255,3.32 (inactive),0.82,1.29,0.547,1.26,0.92,1.05
COc1cc(OC)c(C(O)C2C=CC3C(=O)N(c4ccccc4)C(=O)C3N2Nc2ccc(C#N)cc2)cc1Br (stereo not given),0.842,1.56,1.4,1.47 (inactive),1.18,0.687,0.763,0.95,-0.0884,0.664
COc1ccc(NN2C(C(O)c3ccccn3)C=CC3C(=O)N(C4CCCCC4)C(=O)C32)cc1 (stereo not given),1.31,0.2,0.862,-1.44 (inactive),0.962,1.25,0.224,1.16,-0.39,0.627
COC(=O)[C@@]1(Cc2ccc(OC)cc2)[C@H]2c3cc(C(=O)N(C)C)n(CCc4c[nH]c5ccc(O)cc45)c3C[C@H]2CN1C(=O)c1ccccc1,1.06,1.43,0.984,-1.65 (inactive),0.934,1.12,0.562,1.23,-0.509,1.26
CN(C)C(=O)[C@]1(CCC(=O)OC(C)(C)C)N=C(c2ccc(OCCCO)cc2)O[C@@H]1c1ccccc1,0.11,0.937,1.01,-0.403 (inactive),0.617,1.11,-0.0133,0.011,-0.136,0.12
COc1ccc([Si](C)(C)[C@@H]2[C@@H](CC(=O)N3CCC[C@H]3CO)O[C@]3(C(=O)N(Cc4ccc(N5C(=O)c6cccc7cccc5c67)cc4)c4ccccc43)[C@H]2C)cc1,1.56,-0.184,-0.2,-1.11 (inactive),1.38,1.29,0.564,1.06,0.587,0.231
NC(N)=NCc1cn(CCc2c[nH]c3ccccc23)nn1,0.689,0.0191,-0.865,-0.443 (inactive),0.479,1.18,0.699,1.12,1.6,0.307
COc1ccccc1CN1C(=O)c2ccccc2[C@@H](C(=O)NC(C)C)[C@@H]1c1ccc(CO)cc1,0.567,0.711,0.756,0.011 (inactive),1.33,1.23,0.754,1.24,0.673,0.93
CN1C(=O)C2C=CC(C(O)Cc3ccccc3)N(N(c3ccccc3)c3ccccc3)C2C1=O (stereo not given),0.86,0.46,0.733,0.653 (inactive),0.812,-0.227,-0.567,-0.068,-0.303,0.864
COc1ccc(C(O)C2C=CC3C(=O)N(c4ccccc4)C(=O)C3N2Nc2ccc(C#N)cc2)c2ccccc12 (stereo not given),1.2,0.585,0.917,1.8 (inactive),0.581,0.811,-0.0239,0.733,0.138,0.675
C=C[C@@H](COC(C)=O)NS(=O)(=O)c1ccc(Br)cc1,0.549,-0.103,-0.0829,23.4 (active),0.172,0.444,0.118,0.412,0.77,0.361
COc1cc(CO)cc(I)c1O[C@H]1C=C(C(=O)NCCO)C[C@@H](N(CC2CCCCC2)C(=O)c2ccc(C(F)(F)F)cc2)[C@@H]1O,0.199,-0.267,-0.49,-0.0436 (inactive),0.626,0.0722,0.515,0.483,0.521,0.0031
